# SARS PLP yeast = SARS-CoV PLP inhibition in yeast | S. cerevisiae expressing SARS-CoV PLpro, growth rescue | Potency, µM (titrated, usually from 32.9 µM), without a hit: at the top dose activity, positive = growth rescue, actives largely listed as activators | hit rate 0.19% among 330,000; also: potency is read from the fitted curve at half-maximal effect; 0% is about no effect; nearly all actives have a fitted effect of over 55% in size
# Cycloheximide cs = counter-screen hit for Shiga toxin inhibitors, cycloheximide | cell reporter, cycloheximide protein synthesis inhibition counterscreen | max response, % | hit rate 12% among 300,000 | AID 2314; in the data active = max response mostly above about 13%, no sharp cut-off; inactive = mostly below about 14%; also: read at 38.3 µM for the half of the compounds with a filed dose; 0% is about no effect
# Pf growth 96h = P. falciparum growth inhibition at 96 hours; P. falciparum luciferase reporter growth, 96 h; hit rate 6.9% among 320,000; Potency, µM (top dose mostly 28.7 µM), for inactives: at the top dose activity change, negative = inhibition, usual class: inhibitors; AID 504834; active = well fitted inhibition curve with a large enough effect; inconclusive = small, poorly fitted or top-dose-only effect, or another doubt; inactive = no such curve, though single readings can be large or run the other way; also: potency is read from the fitted curve at half-maximal effect; % is scaled to controls: 0 for no effect and ±100 for the full control effect
#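 Two-generation exposure (96 h) targets delayed-death phenotype. Reporter parasites carrying integrated firefly luciferase, in red cells at 2% hematocrit and 0.05% parasitemia final, kept at 37 C, 5% CO2; luminescence loss indicates inhibition.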
# Pf growth 48h = inhibits P. falciparum growth in the first generation, 48 h; P. falciparum luciferase growth in erythrocytes, 48 h; Potency, µM (doses to about 28.7 µM), for the others: top-dose activity change, negative = inhibition, usual class: inhibitors; hit rate 5.9% among 310,000; active = well fitted inhibition curve with a large enough effect; inconclusive = small, poorly fitted or top-dose-only effect, or another doubt; inactive = no such curve, though single readings can be large or run the other way; also: potency is read from the fitted curve at half-maximal effect; % is scaled to controls: 0 for no effect and ±100 for the full control effect
#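 Read-out is firefly luciferase luminescence from an integrated reporter in P. falciparum, so falling signal marks reduced parasite growth. Infected erythrocytes were at 2% hematocrit and 0.1% parasitemia (final) in Albumax-supplemented RPMI 1640.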
# Shiga toxin inh = inhibitors of Shiga toxin in Vero cells; AID 2315; hit rate 9.2% among 290,000; Vero cells, Shiga toxin protein synthesis inhibition reporter; inhibition, % at 38.7 µM; in the data active = inhibition mostly above about 28%, no sharp cut-off; inactive = mostly below about 43%; also: 0% is about no effect
# NS1 inh = influenza NS1 inhibition. Potency, µM (doses to about 46.1 µM), for the others: top-dose activity, positive = more growth. hit rate 0.4% among 270,000; also: potency is read from the fitted curve at half-maximal effect; actives are rising curves; nearly all actives have a fitted effect of over 50% in size
#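 Recovery from NS1-induced slow growth read by OD600 in budding yeast switched to galactose assay medium (pH 6.0, -URA) at 1:100 dilution. Compound 23 nl per well; the matching strain lacking NS1 serves as control.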
# Active calls of the source: *; i = inactive; ? = inconclusive; · = no result given. Only some compounds are listed: those with a hit (about 21% of all), similar ones and a draw of the others. Unless noted, calls follow the shape of the full dose curve.
SMILES,SARS PLP yeast,Cycloheximide cs,Pf growth 96h,Pf growth 48h,Shiga toxin inh,NS1 inh
C/C(=N/NC(=O)CCc1ccccc1)c1ccc2c(c1)OCO2,0%,9,?,7%,-2,-3%
CC1CC(O)CC(C)(C)C1 (stereo not drawn),·,·,-24%,-7%,·,·
CN1CCN(S(=O)(=O)c2ccc(NC(=O)c3cccc(S(=O)(=O)N4CCCC4)c3)cc2)CC1,0%,4,?,12µM*,-21,-5%
CCOc1ccccc1N1CCN(C(=O)c2cc(S(=O)(=O)N3CCCCC3)ccc2C)CC1,0%,·,?,?,·,·
Cc1cc2c(s1)c1c(C)nn(Cc3ccc(F)cc3)c(=O)c1n2C,4%,·,14%,0%,·,·
COc1ccc(NC2=Nc3ccccc3N3C2=Nc2c(c(C)nn2-c2ccc(C)cc2)C3c2cccnc2)cc1 (stereo not drawn),-8%,5,2.1µM*,·,-13,9%
O=C(CSc1nc2ccccc2o1)N1c2ccccc2Sc2ccccc21,-5%,21,53%,?,-14,-1%
CC(C(=O)N1CCN(Cc2ccc3c(c2)OCO3)CC1)n1cc([N+](=O)[O-])cn1 (stereo not drawn),2%,-5,3%,9%,-5,-5%
Cc1cc(N2CCN(c3ccccc3)CC2)nc(-n2nc(C)cc2C)n1,-5%,-5,-29%,3.7µM*,-9,-213%
CN1/C(=C\C(=O)COC(=O)c2ccc([N+](=O)[O-])o2)C(C)(C)c2ccccc21,-24%,14,13µM*,?,18,·
O=C(NCC1CCCO1)c1ccc2c(=O)n(CC3CCCO3)c(SCC(=O)N3CCCC3)nc2c1 (stereo not drawn),0%,6,?,?,24,·
Cn1c(N)c(C(=O)Nc2ccc(-c3ccccc3)cc2)sc1=S,0%,1,-9%,-30%,10,2%
COc1ccccc1N1CCN(CC(=O)Nc2ccccc2C(=O)NC(C)c2ccccc2)CC1 (stereo not drawn),-5%,·,?,12µM*,·,·
COCCNc1cnn(-c2ccccc2)c(=O)c1Cl,7%,25*,?,0%,39*,?
O=C(CN(Cc1ccco1)C(=O)c1ccc(N2CCCC2=O)cc1)Nc1ccccc1C(F)(F)F,·,·,-19%,?,·,·
O=Cc1ccc(N2Cc3ccccc3C2)cc1,-7%,18*,?,18%,57*,-65%
CCN(CC)c1ccc(/C=N/NC(=O)Nc2nonc2N)cc1,-8%,57*,7%,23%,66*,0%
CCOC(=O)Cn1c(-c2ccccc2)nc2ccccc2c1=O,-25%,-2,-5%,?,-16,-56%
Cc1ccc(C(=O)NCc2ccc3c(c2)OCO3)cc1Cl,-5%,18*,?,15%,40,-9%
Cc1noc(C)c1C(=O)Nc1ccc(-n2ccc(C(F)(F)F)n2)cc1,0%,1,-18%,6%,-5,1%
N#CCCCC#Cc1ccc2c(c1)COc1c3ccccc3nn1-2,3%,·,42%,30%,·,·
Cc1ccc(-c2noc(CCC(=O)N3CCCC3)n2)cc1,6%,27*,32%,53%,46*,4%
Cc1cc(C(=O)CSc2nnnn2C)c(C)n1C1CC1,1%,56*,195%,377%,151*,·
COc1ccccc1C(=O)NCCNC(=O)c1ccc(C)nc1,-1%,-8,0%,2%,-8,4%
COc1ccc(Cl)cc1NC(=S)N1CC(C)OC(C)C1 (stereo not drawn),6%,1,-25%,?,14,-9%
SMILES,SARS PLP yeast,Cycloheximide cs,Pf growth 96h,Pf growth 48h,Shiga toxin inh,NS1 inh
C=CCN(C(=O)Nc1ccccc1)C1CC(=O)N(c2ccc(OC)cc2)C1=O (stereo not drawn),5%,4,12µM*,5%,-4,-4%
Cc1ccc(-n2nc3ccc(N)cc3n2)cc1,-11%,28*,22%,58%,95,2%
CCCCC1CCC(C(=O)NCC(c2ccco2)N2CCOCC2)CC1 (stereo not drawn),-14%,13,-7%,-14%,-4,-27%
O=C(N/N=C/c1ccc2c(c1)OCO2)c1ccc2c(c1)OCCO2,2%,55*,78%,118%,64*,-3%
N#CC1=C2N=C(N)c3ccccc3N2C2=C(C(=O)CCC2)C1c1ccc(Cl)cc1 (stereo not drawn),10%,-2,6%,?,-18,?
Fc1ccc(C2=CC(c3cccs3)n3nnnc3N2)cc1 (stereo not drawn),-1%,27*,20%,25%,59*,7%
CCOc1ccc(NC(=O)c2ccc(S(=O)(=O)N(C)C)cc2)cc1,3%,12,?,-11%,-4,9%
Cc1cc(NS(=O)(=O)c2ccc(N)cc2)nc(C)n1,·,·,2%,-1%,·,·
O=C(Nc1cc(S(=O)(=O)N2CCOCC2)ccc1N1CCOCC1)c1cccs1,1%,·,?,-21%,·,·
Cc1ccn(-c2n[nH]c(C)c2[N+](=O)[O-])n1,0%,-2,33%,6%,7,0%
Cc1c(N(C)S(=O)(=O)c2cccc(C(=O)NC(C)C)c2)c(=O)n(-c2ccccc2)n1C,2%,-1,12µM*,-69%,-11,24%
CNC(=O)/C(C#N)=C/c1ccc(-c2ccc(Cl)cc2)o1,-2%,28*,?,18%,76*,2%
O=C(NCc1cccs1)C1CCN(S(=O)(=O)c2cccc3nsnc23)CC1,6%,2,?,-6%,-6,-1%
Cc1ccc(-n2cc(CNC(C)c3cnn(C)c3)c(-c3ccc(F)cc3)n2)cc1 (stereo not drawn),-1%,-2,?,?,-17,-2%
CCC(C)(C)NC(=O)c1cc([N+](=O)[O-])ccc1N1CCOCC1,11%,-2,11%,13%,-5,2%
Cc1sc(NC(=O)c2ccco2)nc1-c1ccc2c(c1)CC(C)N2C(=O)C1CC1 (stereo not drawn),-2%,31*,5%,?,175*,-2%
Cc1ccc(-c2cc(C(=O)NCCN3CCOCC3)c3ccccc3n2)o1,-4%,-1,?,-6%,-6,4%
NC(=O)C1CCN(CC(=O)Nc2cccnc2Cl)CC1,0%,7,98%,36%,0,·
CCn1c(C)nc2cc(C(=O)N/N=C/c3ccc(O)c(O)c3O)ccc21,-2%,11,52%,9%,10,14%
CCN(CC)C(=O)CSc1nc2ccccc2c(=O)[nH]1,3%,9.0*,-25%,-5%,7,-16%
COc1ccc(OC)c(NC(=O)c2sc3ncnc(N4CCN(c5ccccn5)CC4)c3c2C)c1,3%,-3,?,8.3µM*,16,0%
